# Only some compounds are listed: those with a hit (about 3.3% of all), similar ones and a draw of the others.
# Luc counter = blocks Kinase-Glo luciferase, a counter-screen artifact. Q27757. Kinase-Glo luciferase, ATP luminescence, 8 min. Potency, µM (titrated, usually from 38.3 µM), inactives show at the highest dose activity change, negative = inhibition, usual class: inhibitors. hit rate 0.28% among 200,000. AID 1379; also: nearly all actives have a fitted effect of over 60% in size
#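 Compounds were added to a substrate mix at pH 7.2 (50 mM imidazole, 10 uM ATP, within the enzyme's linear range), followed by Kinase-Glo detection reagent; luminescence was measured after 8 minutes at ambient temperature.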
# Tau fibril ThT = blocks human tau fibril formation measured by thioflavin T. recombinant tau K18 P301L, heparin-induced fibrillization, ThT fluorescence. AID 1460. Potency, µM (top dose mostly 57.4 µM), for inactives: top-dose activity, negative = inhibition, most hits filed as inhibitors. hit rate 2.1% among 270,000; also: nearly all actives have a fitted effect of over 55% in size
# Target sequence (P10636 561-689 P618L limits assumed): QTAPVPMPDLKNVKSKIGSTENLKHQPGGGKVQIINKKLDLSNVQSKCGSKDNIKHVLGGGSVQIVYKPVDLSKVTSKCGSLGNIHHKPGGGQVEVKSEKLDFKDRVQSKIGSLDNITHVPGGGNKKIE
#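 Tau K18 P301L fragment (15 uM unlabeled plus 0.24 uM Alexa 594-labeled) in 100 mM sodium acetate pH 7 with compound, fibrillization induced by 20 uM heparin for 6 hr at 37 C. Thioflavin T (30 uM) added, fluorescence read after 1 hr (ex 450, em 510 nm).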
# NPSR antag = antagonists of human neuropeptide S receptor cAMP signaling. Q6W5P4. CHO-NPSR cells, cAMP TR-FRET, antagonist mode. Potency, µM (highest dose often 38.3 µM), without a hit: top-dose activity change, negative = inhibition, usual class: inhibitors. hit rate 1% among 220,000; also: nearly all actives have a fitted effect of over 50% in size
# Target sequence (Q6W5P4 whole entry, looked up): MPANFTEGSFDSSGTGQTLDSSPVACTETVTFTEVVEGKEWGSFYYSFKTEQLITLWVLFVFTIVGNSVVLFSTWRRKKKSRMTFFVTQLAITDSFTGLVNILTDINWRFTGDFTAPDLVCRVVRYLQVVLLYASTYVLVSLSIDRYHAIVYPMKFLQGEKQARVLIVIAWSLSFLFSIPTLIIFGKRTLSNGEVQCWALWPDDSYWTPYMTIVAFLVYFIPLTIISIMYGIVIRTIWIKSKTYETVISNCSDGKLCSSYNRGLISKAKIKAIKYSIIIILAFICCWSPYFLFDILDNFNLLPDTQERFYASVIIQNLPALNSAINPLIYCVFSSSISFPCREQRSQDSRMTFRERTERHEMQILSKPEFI
# Tau fibril FP = blocks human tau fibril formation measured by polarization. P10636. K18 P301L tau heparin fibrillization, Alexa594 FP, 6 h. Potency, µM (doses to about 57.7 µM), inactives show at the highest dose activity, negative = inhibition, actives largely listed as inhibitors. hit rate 0.39% among 280,000. AID 1468; also: nearly all actives have a fitted effect of over 55% in size
#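 Quantitative HTS format: compounds meet 15 uM recombinant K18 P301L tau and Alexa 594-tau tracer in 100 mM sodium acetate pH 7; 20 uM heparin triggers fibrillization at 37 C over 6 hr; FP gives the signal.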
# Tau fluor cs = counter-screen for tau fibril formation inhibitors | tau K18 P301L Alexa594 fluorescence, heparin fibrillization | Potency, µM (highest dose often 57.7 µM), for inactives: top-dose activity change, negative = decrease | hit rate 0.93% among 280,000 | AID 1463; also: nearly all actives have a fitted effect of over 55% in size
#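 Human tau K18 P301L (15 uM unlabeled, 0.24 uM Alexa 594-labeled) in 100 mM sodium acetate pH 7 with 20 uM heparin, 6 hr at 37 C. ThT 30 uM added, 1 hr ambient; Alexa 594 FP and total fluorescence read at 555/632 nm.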
# * marks the source's active call; other numbers are inactive results; ? = inconclusive; nt = no result shown; [ ] = another dose, or the depositor's remark. Calls follow the shape of the dose curve; as a rule, active = well fitted curve in the direction sought with a large enough effect; inconclusive = small, poorly fitted or top-dose-only effect, or another doubt; inactive = no such curve, though single readings can be large; an effect the other way counts as inactive or inconclusive. % is scaled to controls: 0 for no effect and ±100 for the full control effect; potency is read from the fitted curve at half-maximal effect.
SMILES,Luc counter,Tau fibril ThT,NPSR antag,Tau fibril FP,Tau fluor cs
O=C(NCc1ccco1)C1CCN(C(=O)N2CCOc3ccccc32)CC1,nt,?,nt,11.2%,5.01µM*[quencher]
Cc1ccc(Nc2nc(CSc3nnnn3C)cs2)cc1,1.3%,?,-11.8%[46.1 µM],4.1%,?
COc1ccc(-c2[nH]c(-c3ccccc3)nc2SCC(=O)NC2CCCC2)cc1,0.0%,?,-15.0%,?,25.1µM*[quencher]
Cc1ccc(/C=C/c2onc(C)c2S(=O)(=O)N2CCC(C(=O)N3CCN(c4ccccc4F)CC3)CC2)cc1,nt,2.0%,nt,-3.8%,2.5%
COCCN1C(=O)/C(=C/c2ccc(N3CCCC3)cc2C)SC1=S,-17.0%,7.08µM*,21.2%,?,-13.0%
COc1ccc(C2=C(Nc3ccc(C)cc3)c3ccccc3C2=O)cc1,-2.2%,-13.0%,-2.0%,5.3%,-23.2%
CC(C)(C)OC(=O)NCc1ccc(NC(=O)c2nc[nH]c2C(=O)N[C@@H](Cc2ccccc2)C(=O)OCc2ccccc2)cc1,nt,4.6%,-22.1%,10µM*,?
COc1ccc(OC)c(CNC(=O)CN2N=C(c3ccc(Cl)cc3)CCC2=O)c1,nt,6.1%,nt,-5.4%,-16.3%
Fc1ccc(NC(=S)NCCc2ccc(Cl)cc2)cc1,2.2%,6.6%,-19.4%,?,?
Cc1oc(-c2ccccc2)cc1C(=O)Nc1ccc(N(C)C)cc1,-1.8%,12.6µM*,-13.5%[46.1 µM],4.6%,14.1µM*[quencher]
Cc1nc2c(c(=O)n1Cc1ccccc1Cl)c1nc3ccccc3nc1n2Cc1ccco1,-1.3%,?,12.6µM*,-11.5%,-4.4%
COc1ccc(-c2nc(S(=O)(=O)c3ccc(Cl)cc3)c(N3CCCCCC3)o2)cc1,nt,?,nt,-6.4%,?
CC[n+]1ccccc1/C=C/c1ccc(N(C)C)cc1,-9.7%,14.1µM*,-48.5%,3.2%,7.9%
COc1ccccc1[C@@H]1C(c2cccc(Cl)c2)=NN(c2ccccc2)[C@H]1C(=O)N1CCOC1=O,1.9%[39.9 µM],-6.5%,-17.6%,-7.2%,?
COC/C=C/C1=CC2=CC(=O)C(C)(OC(=O)C3CCCC3)C(=O)C2=CO1 (stereo not drawn),-4.9%,25.1µM*,-13.5%,10µM*,?
CCCCN(C)c1ncnc2c1cnn2-c1cccc(Cl)c1,nt,?,nt,-5.0%,-15.1%
C=CCC(C)(O)C(=O)OCC (stereo not drawn),0.5%,-1.5%,nt,4.9%,3.0%
O=C1/C(=C/c2ccc(C(=O)O)cc2)CCC/C1=C\c1ccc(C(=O)O)cc1,0.0%,10µM*,10.8%,?,-9.3%
COc1ccc(/C=N/NC(=O)c2cc(-c3ccc(Cl)cc3)n[nH]2)cc1OC,-5.5%,nt,nt,nt,nt
CC(C)(C)c1ccc(C(=O)NC(=S)Nc2ccc(N3CCOCC3)cc2)cc1,-2.5%,?,23.8%,2.5%,-23.7%
Cn1c(/N=C/c2ccc3c(c2)OCO3)nc2ccccc21,11.2µM*,-4.3%,-5.8%[46.1 µM],-0.8%,-3.3%
Cc1ccc(-n2ncc3c(NCc4ccccc4)ncnc32)cc1C,nt,6.9%,nt,?,-17.0%
COc1ccc2c(Cl)c(C(=O)N/N=C/c3c(C)[nH]c4ccccc34)sc2c1,nt,4.47µM*,?,7.6%,11.2µM*[quencher]
Cc1ccc(-n2c(=O)[nH]c3cc(C(=O)NCCc4ccccc4)ccc3c2=O)cc1,nt,-4.4%,nt,-7.9%,3.0%
COc1cccc(CC(=O)Nc2ccc3nc(N4CCC(C)CC4)cc(C)c3c2)c1,nt,?,nt,?,14.1µM*[quencher]
SMILES,Luc counter,Tau fibril ThT,NPSR antag,Tau fibril FP,Tau fluor cs
C[C@@H]1/C=C\CC(=O)OC[C@H](C)C(=O)N[C@@H](C)C(=O)OC1,nt,-5.9%[11.5 µM],nt,-3.2%[11.6 µM],-6.7%[11.6 µM]
O=[N+]([O-])c1ccc2[nH]c(O)c(N=NC(=S)Nc3cccnc3)c2c1,nt,2.24µM*,-4.5%,12.2%,?
COc1ccc2cc3cc(C(=O)N4CCN(c5cccc(C(F)(F)F)c5)CC4)sc3nc2c1,nt,-8.1%,nt,-9.6%,-7.5%
CCC1CN(C(=O)N2CCC(C(=O)NCCCc3ccccc3)CC2)c2cc(C)ccc2O1 (stereo not drawn),nt,-6.5%,nt,?,-19.2%
CC1=NN(c2ccccc2)C(=O)/C1=C/c1cc2cc(C)ccc2nc1N1CCCCC1,-1.9%,?,-13.5%[46.1 µM],-8.7%,?
CCc1c(CN2CCN(c3ccc(F)cc3)CC2)csc1C,nt,-14.5%,nt,1.9%,-11.3%
Oc1csc(Cc2nc(-c3ccccc3F)cs2)n1,-11.7%,14.1µM*,-18.3%,-3.6%,?
CCc1cc2c3c(c1)C1(C(=O)N3C(C)(C)C=C2C)C(C#N)=C(N)Oc2[nH]c(=O)[nH]c(=O)c21 (stereo not drawn),nt,14.1µM*,-0.5%,?,?
CC1=C(C(=O)NCc2cccc(F)c2)C2(CCCCC2)OC1=O,nt,-0.6%,nt,9.0%,-6.0%
O=C(O)C(S)[C@@H](S)C(=O)O (stereo partly drawn),-4.7%,7.94µM*,nt,11.2µM*,-28.7%
O=C(/C=C/c1cccs1)c1ccc([N+](=O)[O-])cc1,nt,?,-7.7%,12.0%,-16.2%
Cc1ccc(CC(Cc2nc3ccccc3[nH]2)c2nc3ccccc3[nH]2)cc1 (stereo not drawn),-1.4%,3.1%,nt,-15.9%,-9.5%
CCc1cccc2c(C(=O)COC(=O)c3ccc([N+](=O)[O-])s3)c[nH]c12,1.2%,7.08µM*,-11.1%,-7.7%,11.2µM*[quencher]
Fc1cc(F)c2nc(Nc3nc4cc5c(cc4s3)OCO5)sc2c1,0.3%,?,1.0%,4.2%,5.01µM*[quencher]
Cc1ccc(C(=O)CSC2=NC(N)=C(C#N)C3(CCCCC3)C2C(N)=O)cc1 (stereo not drawn),1.5%,25.1µM*,-9.0%[46.1 µM],?,-26.4%
COc1cc2c(C#N)c(N3CCc4ccccc4C3)nc(N)c2c(N)n1,0.2%,?,-9.8%[46.1 µM],0.8%,14.1µM*[quencher]
COC(=O)c1cc2oc(C)cc2n1CC(=O)Nc1ccc(C(C)C)cc1,nt,?,nt,1.0%,?
Cc1cccc(N2CCC(N3CCN(C4CCCCC4)C(CCO)C3)CC2)c1C (stereo not drawn),-3.2%,10µM*,6.9%,-56.8%,-39.0%
COc1ccc2cc(C#N)c(SCC(=O)NNC(=O)Cc3ccccc3)nc2c1,-1.3%,?,4.4%[46.1 µM],?,-10.4%
Oc1cccc(C=NCc2ccccc2)c1O,3.4%,7.94µM*,?,?,?
O=[N+]([O-])c1ccc(-c2cc(-c3ccc(Cl)cc3)n[nH]2)cc1,-2.8%,1.12µM*,0.9%[46.1 µM],6.2%,?
Cc1[nH]nc2c1C(c1ccc(F)cc1)C(C#N)=C(N)O2 (stereo not drawn),1.6%,1.5%,-5.6%[46.1 µM],-1.0%,-2.0%
CN(C)c1ccc(/C=C2\CCC/C(=C\c3ccccc3)C2=O)cc1,-1.9%,2µM*,-5.0%,-2.4%,?
CN(C)/C=C1\C(=O)N(c2ccc([N+](=O)[O-])cc2)N=C1c1ccccc1,-5.6%,17.8µM*,2.8%[46.1 µM],?,?
CN(C)c1ccc(/C=N/N2CCN(c3ccccn3)CC2)cc1,nt,1.78µM*,9.0%,5.3%,-27.1%
CN(C)CCNC(=O)c1ccc(-n2c(-c3ccccc3)cc3c2CCCCC3)cc1,nt,0.7%,nt,22.4µM*,?
CCOc1cc(/C=N/NC(=O)C(N)=O)cc(Br)c1O,0.3%,-15.0%,-16.0%,-4.1%,-3.1%
